An excerpt weighted towards active compounds, which were near 3.1% of everything screened.
TrxR1 inh: qHTS Assay for Inhibitors of Mammalian Selenoprotein Thioredoxin Reductase 1 (TrxR1): qHTS; Thioredoxin reductase 1, cytoplasmic (Rattus norvegicus), O89049; recombinant rTrxR1, NADPH fluorescence consumption, selenite substrate; Potency, µM (top dose mostly 114 µM), for inactives: at the top dose activity change, negative = inhibition, hits mostly inhibitors; 390,000 tested, 1% active; further: on the % scale 0 is the no-effect control and ±100 the full control effect; nearly all actives have a fitted effect of over 65% in size
Target sequence (O89049 whole entry, looked up): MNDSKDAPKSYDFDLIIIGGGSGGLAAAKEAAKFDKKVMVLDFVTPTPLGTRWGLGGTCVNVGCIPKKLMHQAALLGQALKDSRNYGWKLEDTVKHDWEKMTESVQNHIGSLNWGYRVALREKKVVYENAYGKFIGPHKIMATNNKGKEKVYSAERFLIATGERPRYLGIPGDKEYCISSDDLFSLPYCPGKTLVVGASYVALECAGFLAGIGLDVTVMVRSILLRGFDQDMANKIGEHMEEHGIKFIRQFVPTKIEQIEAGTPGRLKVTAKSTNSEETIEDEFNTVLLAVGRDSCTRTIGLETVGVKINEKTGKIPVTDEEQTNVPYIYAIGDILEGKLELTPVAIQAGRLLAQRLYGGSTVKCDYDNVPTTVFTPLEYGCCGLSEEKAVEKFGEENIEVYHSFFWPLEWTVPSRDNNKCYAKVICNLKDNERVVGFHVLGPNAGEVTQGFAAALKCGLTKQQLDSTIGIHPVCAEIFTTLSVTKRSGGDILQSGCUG
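Rat TrxR1 (90 nM in the dispensed reagent) was pre-reduced with 400 uM NADPH for 5 min at room temperature, then incubated with compound for 15 min. After 400 uM selenite was added, NADPH fluorescence (Ex 340/Em 450 nm) was followed for 8 min.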
TrxR1 substrate: qHTS Assay for Substrates of Mammalian Selenoprotein Thioredoxin Reductase 1 (TrxR1): qHTS | Thioredoxin reductase 1, cytoplasmic (Rattus norvegicus), O89049 | purified TrxR1 substrate turnover, NADPH consumption readout | Potency, µM (top dose mostly 114 µM), for the others: at the highest dose activity change, negative = substrate turnover | 390,000 tested, 0.01% active; further: on the % scale 0 is the no-effect control and ±100 the full control effect; nearly all actives have a fitted effect of over 50% in size
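Rat TrxR1, dispensed at 90 nM, was prereduced with 400 uM NADPH (final) for 5 min at ~22 deg C, then incubated with compound 15 min before 400 uM selenite. A first-read NADPH fluorescence drop versus no-compound background flagged substrates.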
A549 tox: Nrf2 qHTS screen for inhibitors: counterscreen for cytotoxicity. AID 504648, 2011. 390,000 tested, 0.16% active. A549 ARE-Fluc cells, CellTiter-Fluor viability, 18-24 h. Potency, µM (top dose mostly 46 µM), for inactives: at the top dose activity change, negative = cytotoxicity, hits mostly inhibitors; further: on the % scale 0 is the no-effect control and ±100 the full control effect
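A549 ARE_Fluc cells in 5% FBS OPTI-MEM were exposed to compounds in concentration-response for 18-24 h at 37 deg C. Viability was read by CellTiter-Fluor fluorescence (Ex 405/Em 525) after 30 min, before the luciferase read.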
Mito fusion act: qHTS Assay for Small Molecule Inhibitors of Mitochondrial Division or Activators of Mitochondrial Fusion; S. cerevisiae fusion-defective mutant growth rescue, CellTiterGlo 48 h; Potency, µM (highest dose often 46.1 µM), without a hit: at the top dose growth rescue (activation), usual class: activators; 320,000 tested, 0.23% active; further: % of control where 0% means no effect; nearly all actives have a fitted effect of over 45% in size
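S. cerevisiae fusion-defective temperature-sensitive mutants (e.g. fzo1-1, mgm1-5) grown 48 h at 37C in YPEG (ethanol/glycerol non-fermentable) medium with 23 nl compound per well; growth rescue read as CellTiterGlo luminescence.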
IDH1 R132H inh: qHTS for Inhibitors of mutant isocitrate dehydrogenase 1 (IDH1): qHTS. IDH1-R132H enzyme, NADPH consumption, diaphorase/resazurin fluorescence. Potency, µM (highest dose often 76.6 µM), inactives show at the top dose activity change, negative = inhibition, actives largely listed as inhibitors. 390,000 tested, 0.093% active. AID 602179, 2012; further: on the % scale 0 is the no-effect control and ±100 the full control effect; nearly all actives have a fitted effect of over 65% in size
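IDH1-R132H (0.5 ug/mL) preincubated 30 min with compound, then NADPH (0.016 mM) and alpha-KG (2 mM) added; 80 min at RT, pH 7.5. Remaining NADPH coupled via diaphorase/resazurin to fluorescence (540/590 nm); concentration-response curves normalized to no-enzyme control.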
Nrf2 block: Nrf2 qHTS screen for inhibitors; A549 ARE-Fluc reporter, luciferase luminescence, 18-24 h; 360,000 tested, 2.1% active; Potency, µM (titrated, usually from 46 µM), without a hit: top-dose activity change, negative = inhibition, usual class: inhibitors; further: on the % scale 0 is the no-effect control and ±100 the full control effect; nearly all actives have a fitted effect of over 60% in size
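Nrf2 function is reported as luminescence of an ARE-controlled luciferase in A549 cells. Compounds were tested at several concentrations, and a CellTiter-Fluor read on the same wells flagged cytotoxicity.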
Active calls of the source: *; ? = inconclusive; / = no result given; [ ] = another dose, or the depositor's remark. The call rests on the fitted dose curve; in most records, active means well fitted curve in the direction sought with a large enough effect; inconclusive means small, poorly fitted or top-dose-only effect, or another doubt; inactive means no such curve, though single readings can be large; an effect the other way counts as inactive or inconclusive. Potency means the concentration at half of the fitted maximal effect.

SMILES | TrxR1 inh | TrxR1 substrate | A549 tox | Mito fusion act | IDH1 R132H inh | Nrf2 block
CCOc1cccc(CNc2ccc(O)cc2)c1OCc1ccc(Cl)cc1 | 45µM* | -12% | -16% | 6% | 8% | ?
O=C(Nc1ccc(F)cc1)c1cc(S(=O)(=O)N2CCCCC2)ccc1F | 8% | -10% | 0% | -16% | -5% | -3%
CC(C)(C)n1ncc2c(=O)n(Cc3ccccc3SC(F)(F)F)cnc21 | -7% | -12% | / | / | / | /
Cc1ccc(N(C(=O)CCl)C(C(=O)NC2CCCCC2)c2cccnc2)cc1C (stereo not drawn) | 10µM* | -4% | -7% | 0% | -8% | -10%
CC(C)(C)NC(=O)C(c1ccncc1)N(Cc1cccs1)C(=O)Cn1nnc(-c2ccc(F)cc2)n1 (stereo not drawn) | -11% | -1% | -15% | -4% | -2% | 9.2µM*
COc1ccc(CCNC(=O)c2cc3c(s2)-c2ccccc2OC3)cc1OC | 52% | 164% | 2% | / | -1% | 23µM*
CCOC(=O)c1ccccc1NS(=O)(=O)c1ccccc1 | 29% | 8% | ? | 18% | 23% | 23µM*
CCc1ccc(NC(=O)CSc2cn(CC(=O)N3CCOCC3)c3ccccc23)cc1 | 11% | -4% | 3% | / | -7% | ?
O=C1NN(c2cccc(Br)c2)C(=O)/C1=C\c1ccccc1 | 11µM* | ? | -2% | -19% | -1% | ?
N#C/C(=C\c1c(N(Cc2ccccc2)Cc2ccccc2)nc2ccccn2c1=O)C(N)=O | 1% | -1% | -20% | 7% | ? | -8%
CC(=O)N1N=C(c2ccccc2)OC12CCCC2 | -6% | 24% | 2% | 5% | 0% | 7%
O=C(Nc1ccc(S(=O)(=O)N2CCCCC2)cc1)C1CCN(C(=O)c2ccco2)CC1 | 1%[57.1 µM] | 3%[57.1 µM] | 3% | -1% | -10% | ?
CC(=O)OCC(=O)[C@@]1(O)CCC2C3CCC4=CC(=O)CCC4(C)C3C(=O)CC21C (stereo partly drawn) | 10% | 2% | -7% | 4% | 8% | 2%
CC12CCC(=O)C=C1CCC1C2C(O)CC2(C)C(c3csc(N)n3)CCC12 (stereo not drawn) | 11%[57.1 µM] | 2%[2.29 µM] | -3% | / | -1% | 23µM*
COCCCNC(=O)c1c(NC(=O)Cc2coc3cc(C)cc(C)c23)sc2c1CCCC2 | 21% | 6% | 3% | / | 0% | 3%
CC(=O)OCC(=O)[C@@]1(O)[C@H](C)C[C@H]2[C@@H]3CCC4=CC(=O)C=C[C@]4(C)[C@@]3(F)[C@@H](O)C[C@@]21C | -3% | -7% | -11% | 0% | -3% | ?
O=C(O)c1cccc(N2C(=O)c3cccc4cccc(c34)C2=O)c1 | -15%[57.1 µM] | 2%[57.1 µM] | 3% | 0% | -2% | -6%
CC1CNCCN1S(=O)(=O)c1cccc2cnccc12 (stereo not drawn) | ? | 8%[57.1 µM] | -7% | -1% | -3% | 18µM*
C/C=C\C=C/C(=O)Nc1cccc(C2=NOC3(C2)C[C@@H](C(N)=O)N(C(=O)COc2ccc(Cl)cc2)C3)c1 (stereo partly drawn) | 5.6µM* | -3% | 6% | 22% | 10% | 15%
CC1(c2ccc(OCC#N)cc2)C=C(c2ccc(OCC#N)cc2)n2nc(C(F)(F)F)nc2N1 (stereo not drawn) | 3% | -5% | ? | 6% | -11% | 23µM*
COc1ccc(NC(=O)c2cc(=O)c3ccc(C)c(C)c3o2)cc1Cl | 16% | 4% | 1% | / | 14% | 4%
C=CC[C@H](CC(=O)N(CCO)Cc1ccccc1)C(=O)N[C@@H](COC(=O)[C@@H](CC=C)Cc1ccc(F)cc1)Cc1c[nH]c2ccccc12 | 20% | -4% | ? | / | 8% | 18µM*
CCC(C)n1c(=O)c2sccc2n2c(CCCC(=O)Nc3ccc(F)cc3)nnc12 (stereo not drawn) | 18% | -2% | -2% | / | 32% | -10%
COc1ccccc1NC(CC(=O)c1ccccc1)C(=O)OCC(=O)c1ccc(C)cc1 (stereo not drawn) | -18% | -6% | -1% | 3% | 1% | ?
CN(C)c1ccnc(Oc2ccc(Cl)cc2)c1C#N | -41%[57.1 µM] | 10%[57.1 µM] | 6% | -1% | 2% | 25%
